The list is not random: actives were taken first. Their share in the collection is about 0.9%.
TcdB inh – inhibitors of Clostridioides difficile toxin B glycohydrolase; AID 652162; inhibition, % at 9.99 µM; 350,000 tested, 0.24% active; TcdB glycohydrolase enzymatic assay, plate reader; P18177; in the data active means inhibition above about 10%
Mtb UGM inh – blocks M. tuberculosis UGM enzyme; P9WIQ1; purified UGM, fluorescence polarization probe displacement; inhibition, % at 10 µM; 320,000 tested, 0.06% active; in the data active means inhibition above about 10%, passing the limit was not always enough
Rv3671c inh – Rv3671c (M. tuberculosis) protease inhibition | AID 2606 | 320,000 tested, 0.048% active | inhibition, % at 5.96 µM; in the data active means inhibition above about 38%;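 further: extracellular domain of Rv3671c used as enzyme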
FadD28 binding – inhibitors of Mycobacterium tuberculosis FadD28 bisubstrate binding; AID 588549; inhibition, % at 12.5 µM; FadD28 bisubstrate probe binding, fluorescence polarization; 360,000 tested, 0.22% active; in the data active means inhibition above about 8.5%, passing the limit was not always enough
RecA intein inh – Mtb RecA intein splicing inhibition. cell-free RecA intein splicing, fluorescence. inhibition, % (concentration not given with the values). 290,000 tested, 0.75% active. P9WHJ3; in the data active means inhibition above about 30%
Target sequence (P9WHJ3 whole entry, looked up): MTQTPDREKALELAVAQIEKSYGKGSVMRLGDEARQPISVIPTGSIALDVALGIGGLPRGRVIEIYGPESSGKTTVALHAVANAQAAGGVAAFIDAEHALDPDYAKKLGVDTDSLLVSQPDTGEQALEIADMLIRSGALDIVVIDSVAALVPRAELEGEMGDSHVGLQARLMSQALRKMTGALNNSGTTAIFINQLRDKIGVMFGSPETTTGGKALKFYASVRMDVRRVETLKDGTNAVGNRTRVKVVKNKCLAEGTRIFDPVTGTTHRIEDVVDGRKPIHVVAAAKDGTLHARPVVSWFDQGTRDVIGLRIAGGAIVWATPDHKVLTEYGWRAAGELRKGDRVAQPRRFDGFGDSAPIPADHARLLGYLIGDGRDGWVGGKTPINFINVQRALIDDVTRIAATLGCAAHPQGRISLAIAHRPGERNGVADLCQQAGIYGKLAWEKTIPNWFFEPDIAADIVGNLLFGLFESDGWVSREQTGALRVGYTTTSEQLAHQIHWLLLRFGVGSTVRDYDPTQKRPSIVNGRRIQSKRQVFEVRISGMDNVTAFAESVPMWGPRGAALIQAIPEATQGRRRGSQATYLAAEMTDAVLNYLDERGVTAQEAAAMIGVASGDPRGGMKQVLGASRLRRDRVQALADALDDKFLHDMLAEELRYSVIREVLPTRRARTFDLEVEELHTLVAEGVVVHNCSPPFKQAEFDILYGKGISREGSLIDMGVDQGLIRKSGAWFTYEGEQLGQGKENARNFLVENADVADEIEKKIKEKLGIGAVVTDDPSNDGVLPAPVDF
BioA inh – blocks M. tuberculosis BioA enzyme activity | purified M. tuberculosis BioA enzyme, plate reader | inhibition, % at 9.99 µM | 360,000 tested, 0.096% active | AID 602481; in the data active means inhibition above about 40%
A number is an active result; n = inactive; x = no result shown.

SMILES | TcdB inh | Mtb UGM inh | Rv3671c inh | FadD28 binding | RecA intein inh | BioA inh
CCCCn1c(NS(=O)(=O)c2ccccc2)c(C(=O)OCC)c2nc3ccccc3nc21 | x | n | n | n | n | x
CO[C@@H]1CN(C)C(=O)c2ccc(NC(=O)C3CCCC3)cc2OC[C@@H](C)N(C(C)=O)C[C@@H]1C | n | x | x | x | x | x
Cc1noc(C)c1NC(=O)N(C)C[C@H]1Oc2c(NC(=O)Nc3ccc(F)cc3)cccc2C(=O)N([C@@H](C)CO)C[C@@H]1C | n | x | x | x | x | n
CCOC(=O)c1ccc[n+](CC(=O)c2ccc(NC(=O)c3ccccc3)cc2)c1 | 12 | n | n | n | n | n
C[C@H]1CCCCO[C@@H](CN(C)S(=O)(=O)c2ccccc2)[C@@H](C)CN([C@@H](C)CO)C(=O)c2cc(NC(=O)Cc3ccccc3)ccc2O1 | n | x | x | x | x | n
CCOC(=O)c1cccc(NC(=O)CCNS(=O)(=O)c2cccc3nonc23)c1 | 16 | n | n | n | n | n
Cc1ccccc1SCc1noc(C(=O)NCC2CCCO2)c1C(=O)O (stereo not given) | n | n | n | n | n | n
Cc1cc(OC(=O)c2ccco2)c2c3c(c(=O)oc2c1)CCC3 | n | n | n | n | n | n
C[C@@H]1CN([C@@H](C)CO)C(=O)c2cc(C#CC(C)(C)O)cnc2O[C@@H]1CN(C)Cc1cncnc1 | n | x | x | x | x | n
CNC(=O)N(O)C1N(/N=C/c2ccc(SC)cc2)C(=S)SC1(C)C (stereo not given) | 10.2 | n | n | n | n | n
C[C@H](CO)N1C[C@H](C)[C@@H](CN(C)Cc2cccc(C(F)(F)F)c2)OCc2cn(nn2)CCCC1=O | n | x | x | x | x | n
Cc1ccc(S(=O)(=O)N[C@@H]2C=C[C@@H](CC(=O)NCc3ccncn3)O[C@H]2CO)cc1 | n | x | x | x | x | n
C[C@@H]1CN([C@H](C)CO)C(=O)c2cc(NC(=O)Nc3ccccc3)ccc2O[C@@H]1CN(C)C(=O)Nc1cccc2ccccc12 | n | x | x | x | x | n
C/C(CC(=O)Nc1ccccn1)=N\NC(=O)c1ccc(C)cc1 | x | n | n | n | 46.9 | x
Cc1ccc(C(=O)CNc2cc(C)ccc2C)cc1 | n | n | n | n | n | n
N#CC(C#N)=C(N)/C(C#N)=C/c1cc(O)c(O)c(O)c1 | n | n | n | 13 | x | n
CO[C@@H]1[C@@H](OC(N)=O)[C@@H](O)[C@H](Oc2ccc3c(O)c(NC(=O)c4ccc(O)c(CC=C(C)C)c4)c(=O)oc3c2C)OC1(C)C | n | x | x | n | x | n
COc1ccc(CN=Cc2c(C(=O)O)[nH]c3ccccc23)cc1 | n | n | n | n | n | x
O=C(O)c1[nH]c2ccccc2c1C(c1ccccc1)c1c(C(=O)O)[nH]c2ccccc12 | n | n | n | 22.1 | n | n
Cc1noc(C)c1NC(=O)N(C)C[C@H]1Oc2c(NC(=O)Nc3ccc(F)cc3)cccc2C(=O)N([C@H](C)CO)C[C@@H]1C | n | x | x | x | x | n
Oc1ccc(/C=N/n2cc(-c3ccccc3)[nH]c2=S)cc1 | 13.6 | n | n | n | n | x
CCN1C(=O)NC(=O)/C(=C\c2cn(CC(=O)O)c3ccccc23)C1=O | x | n | n | x | n | x
COc1ccc(S(=O)(=O)N[C@H]2CC[C@H](CCn3cc(-c4ccccc4F)nn3)O[C@H]2CO)cc1 | n | x | x | x | x | n
COc1ccc(-n2c(=O)c3ccccc3c3ccccc3c2=O)cc1 | x | n | n | n | 31.0 | n
CC=Cc1ccc2n(c1=O)C[C@H]1[C@H](CO)[C@@H](C(=O)NCCC)[C@@H]2N1S(=O)(=O)c1cn(C)cn1 (mixture of isomers) | x | x | x | x | x | n
SMILES | TcdB inh | Mtb UGM inh | Rv3671c inh | FadD28 binding | RecA intein inh | BioA inh
CO[C@@H]1CN(C)C(=O)c2ccc(NC(=O)C3CC3)cc2OC[C@H](C)N(CC2CCOCC2)C[C@H]1C | x | x | x | x | x | n
COC(=O)CSc1nc(N)c2c3c(sc2n1)C(c1ccccc1)SC(c1ccccc1)C3 (stereo not given) | x | n | n | n | 35.8 | x
COc1ccccc1-c1cn(CC[C@H]2CC[C@H](NC(=O)NC(C)C)[C@@H](CO)O2)nn1 | n | x | x | x | x | n
COc1ccc(NC(=O)CSc2ccc([N+](=O)[O-])cc2)cc1S(=O)(=O)N1CCOCC1 | n | x | n | 12 | x | x
CCN1CCN(S(=O)(=O)c2ccc3[nH]c(=O)oc3c2)CC1 | 19 | n | n | n | n | n
C/C(=N\Nc1ccc(C(=O)O)cc1)c1ccc2c(c1)Nc1ccccc1S2 | n | n | n | 20 | x | n
COc1ccc(-c2ccc([C@H]3[C@@H](CO)N4CCCCN(C(=O)c5ccc6c(c5)OCO6)C[C@H]34)cc2)cc1 | n | x | x | x | x | n
CC/C(=N\NC(=O)c1ccccc1O)c1c(O)n(C2CCCCC2)c(=O)[nH]c1=O | n | n | n | 15.0 | n | n
COc1cc(/C=C2/C(=O)NN(c3ccc(Cl)c(Cl)c3)C2=O)cc([N+](=O)[O-])c1O | n | n | n | 28.2 | n | n
Cc1ccc(S(=O)(=O)N(C)C[C@@H]2Oc3ncc(-c4ccccc4)cc3C(=O)N([C@@H](C)CO)C[C@H]2C)cc1 | n | x | x | x | x | n
O=C(O)c1[nH]c2ccccc2c1C(c1cc(Cl)cc([N+](=O)[O-])c1O)c1c(C(=O)O)[nH]c2ccccc12 | n | n | n | 56.2 | n | n
O=C(C1=NN(c2ccccc2)C2C(=O)N(c3ccc(Cl)cc3)C(=O)C12)c1ccccc1 (stereo not given) | x | 14.8 | n | n | x | n
C[C@@H]1CN([C@@H](C)CO)C(=O)c2cc(C3=CCCC3)cnc2O[C@@H]1CN(C)Cc1ccccc1F | n | x | x | x | x | n
N#Cc1c(N2CCCC(O)C2)nc(N)c2c(N)nc3c(c12)CC(=O)N3C12CC3CC(CC(C3)C1)C2 (stereo not given) | x | n | n | 24.8 | n | n
O=C(CSc1ncnc2c1nnn2Cc1ccc(F)cc1)NCC1CCCO1 (stereo not given) | n | n | n | n | 39 | n
CO[C@H]1CN(C)C(=O)c2cc(NC(=O)C3CC3)ccc2OC[C@H](C)N(C(=O)Cc2ccccn2)C[C@@H]1C | n | x | x | x | x | n
CC1=NN(c2ccccc2)C(=O)/C1=C\C=C\c1ccccc1 | n | n | n | n | n | n
O=C(CCn1cnc2ccccc21)N/N=C/c1ccccc1O | n | n | n | n | n | n
CO[C@@H]1CN(C)C(=O)c2cc(NC(=O)C3CC3)ccc2OC[C@H](C)N(Cc2cccnc2)C[C@@H]1C | n | x | x | x | x | n
OCC[n+]1c2ccccc2nc2ccc(N3CCOCC3)cc21 | n | n | n | n | 31 | n
O=C(O)CSc1cc(NS(=O)(=O)c2cccc([N+](=O)[O-])c2)c2ccccc2c1O | n | x | x | n | 95.2 | n
COc1cc(/C=C/c2sc3ccccc3[n+]2CCCS(=O)(=O)[O-])ccc1O | 10.4 | n | n | n | 35.9 | x
COC(=O)c1ccc(OC(=O)c2ccc(OC)cc2)c(OC)c1 | 11.2 | n | n | n | n | x
C[C@@H]1CN([C@H](C)CO)C(=O)c2cc(C#CC3(O)CCCC3)cnc2O[C@H]1CN(C)S(C)(=O)=O | n | x | x | x | x | n
O=C(CSC1=NCCS1)Nc1ccc(S(=O)(=O)NC2CCCCC2)cc1 | x | n | n | n | 42 | n
SMILES | TcdB inh | Mtb UGM inh | Rv3671c inh | FadD28 binding | RecA intein inh | BioA inh
COCC(=O)Nc1ccc2c(c1)C(=O)N(C)C[C@H](OC)[C@H](C)CN(C(=O)C1CCCC1)[C@@H](C)CO2 | n | x | x | x | x | n
CCOC(=O)C1CCN(c2nc(N)c3c(N)nc(SCC(=O)O)cc3c2C#N)CC1 | n | x | x | n | 45 | n
NC(=O)NN=C1CC2CC1C1C=CCC21 (stereo not given) | 14 | x | x | n | x | x
COc1ccc(NC(=O)N(C)C[C@H]2Oc3ccc(NC(=O)Cc4cn(C)c5ccccc45)cc3CC(=O)N([C@H](C)CO)C[C@@H]2C)cc1 | n | x | x | x | x | n
CCCN(C)C[C@H]1Oc2cc(-c3ccccc3OC)ccc2S(=O)(=O)N([C@H](C)CO)C[C@H]1C | n | x | x | x | x | n
Cn1nc([N+](=O)[O-])c(C(C#N)c2nc3ccccc3n2C)c(Cl)c1=O (stereo not given) | x | n | n | 12 | n | x
O=C(N/N=C/c1c(O)n(C2CCCCC2)c(=S)[nH]c1=O)c1ccccc1O | n | n | n | n | 36.9 | n

High-throughput results deposited in PubChem BioAssay by several laboratories.
